Laboratory results taken from the supplement of paper PMC6555819.

Assays:
Experiment in all cases: PBM binding z-score (relative to random genomic background probes); higher = stronger binding; sequences stand for … in GC…GCGATTGACAGCGTAGAATGAAGG
[1] = test system: FXR:RXRa (NR concentration 270 nM, RXRa partner concentration 90 nM)
Outline: (§1)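 Ligand-free nuclear receptor dimers were bound for 1 h to custom Agilent 4×180K protein-binding microarrays. Detection used antibodies against each partner (one per run). Binding z-scores rest on regression-normalized fluorescence, with random background probes as the reference.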

[2] = test system: LXRa:RXRa (NR concentration 270 nM, RXRa partner concentration 90 nM)
Outline: as §1

[3] = test system: LXRa homodimer (NR concentration 270 nM)
Outline: as §1

[4] = test system: LXRb:RXRa (NR concentration 270 nM, RXRa partner concentration 90 nM)
Outline: as §1

[5] = test system: LXRb homodimer (NR concentration 270 nM)
Outline: as §1

[6] = test system: PPARa:RXRa (NR concentration 270 nM, RXRa partner concentration 90 nM)
Outline: as §1

[7] = test system: PPARg:RXRa (NR concentration 180 nM, RXRa partner concentration 90 nM)
Outline: as §1

[8] = test system: PPARg:RXRa 270nM:90nM, anti-RXR (NR concentration 270 nM, RXRa partner concentration 90 nM)
Outline: as §1

[9] = test system: PPARg:RXRa 30nM:10nM, anti-RXR (NR concentration 30 nM, RXRa partner concentration 10 nM)
Outline: as §1

[10] = test system: PPARg:RXRa 90nM:30nM, anti-RXR (NR concentration 90 nM, RXRa partner concentration 30 nM)
Outline: as §1

[11] = test system: PPARg:RXRa DBDmut IVT, anti-RXR (DBD mutation: RXRa K156A/R161A, NR concentration 270 nM, RXRa partner concentration 90 nM)
Outline: as §1

[12] = test system: PPARg:RXRa IVT, anti-PPARg (NR concentration 270 nM, RXRa partner concentration 90 nM)
Outline: as §1

[13] = test system: PPARg DBDmut:RXRa IVT, anti-PPARg (DBD mutation: PPARg1 K132A/R137A, NR concentration 270 nM, RXRa partner concentration 90 nM)
Outline: as §1

[14] = test system: PPARg DBDmut IVT, anti-PPARg (DBD mutation: PPARg1 K132A/R137A, NR concentration 270 nM)
Outline: as §1

[15] = test system: PPARg homodimer (NR concentration 180 nM)
Outline: as §1

[16] = test system: PXR homodimer (NR concentration 270 nM)
Outline: as §1

[17] = test system: RARa:RXR (NR concentration 270 nM, RXRa partner concentration 90 nM)
Outline: as §1

[18] = test system: RARa homodimer (NR concentration 270 nM)
Outline: as §1

[19] = test system: RARb:RXRa (NR concentration 270 nM, RXRa partner concentration 90 nM)
Outline: as §1

[20] = test system: PXR:RXRa (NR concentration 270 nM, RXRa partner concentration 90 nM)
Outline: as §1

Sequence	PBM binding z-score [1]	PBM binding z-score [2]	PBM binding z-score [3]	PBM binding z-score [4]	PBM binding z-score [5]	PBM binding z-score [6]	PBM binding z-score [7]	PBM binding z-score [8]	PBM binding z-score [9]	PBM binding z-score [10]	PBM binding z-score [11]	PBM binding z-score [12]	PBM binding z-score [13]	PBM binding z-score [14]	PBM binding z-score [15]	PBM binding z-score [16]	PBM binding z-score [17]	PBM binding z-score [18]	PBM binding z-score [19]	PBM binding z-score [20]
CCTTACAGGTCAAGGTTATAGCACGGGTGGTACG	6.13	4.73	2.02	3.5	1.18	5.2	4.94	4.89	1.9	3.82	3.89	4.19	0.977	0.925	3.36	0.575	4.39	1.94	4.65	
CGAACTAGGTCACCGGGACAGTGAAGAGGTTGGA	4.89	2.78	-0.0882	1.89	-0.502	5.58	9.04	7.34	5.02	7.12	7.85	9.13		0.892	2.28	-0.271	3.2	0.436	4.33	1.79
CGAACTAGGTCACCACGACAGTGAAGAGGTTGGA	4.13	2.41	0.318	1.87	-0.171	5.18	8.44	7.14	4.87	6.86	8.39	9		4.26	2.32	-0.289	2.78	0.591	4.21	1.46
ATATGTAGGTTAGGGTTATTCAGAAAGTAGGGAA	2.3	2.27	0.961	2.84	1.66	4.11	5.61	5.21	3.18	4.8	6.88	6.54		2.32	2.77	1.31	2.55	1.94	1.57	2.33
ATATGTTGGTTAGGGTCATTCAGAAAGTAGGGAA	4.81	4	1.67	4.72	2.36	4.86	3.15	3.69	1.7	2.88	1.44	2.45		1.7	3.53	2.69	4.96	2.67	3.2	4.44
CGAACTGGGTCACCAGGACAGTGAAGAGGTTGGA	3.32	1.63	-0.247	1.24	-0.906	4.99	8.62	6.73	4.52	6.31	7.66	8.73		1.6	1.47	-0.358	2.52	-0.049	3.73	1.55
CGAACTAGGTCACCAGGACAGTGAAGAGGTTGGA	3.86	2.39	-0.071	1.65	-0.543	5.04	8.82	7	4.54	6.65	8.47	8.79		4.55	2.24	0.0754	2.76	0.232	4.14	1.37
CGAACTAGGTCAGAGGACAGTGAAAGGCGACGTA	1.21	0.781	-0.404	0.187	-0.968	3.61	8.37	6.52	6.22	7.35	7.39	7.68		-0.191	1.33	-0.238	0.823	-0.0193	3.36	0.248
ATATGTAGGTTAGGCTCATTCAGAAAGTAGGGAA	-0.281	-0.0164	-0.0399	0.129	0.223	2.21	2.96	2.43	0.952	1.84	6.49	5.75		1.4	0.501	0.16	-0.184	0.657	0.339	-0.124
CGAACTAGGACACCAGGACAGTGAAGAGGTTGGA	-0.0401	-0.43	-0.083	-0.854	-0.923	0.865	2.08	1.33	0.527	0.812	6.02	5.32		-0.0745	0.381	-0.233	-0.0962	0.279	0.552	-0.661
CGACCTAGGTCACCAGGACAGTGAAGAGGTTGGA	4.89	2.91	-0.161	2.09	-0.881	4.22	5.25	4.5	1.21	3.13	4.19	4.65		-0.593	1.87	-0.328	2.95	-0.595	4.37	1.62
CGAACTAGGACAAAGGACAGTGAAAGGCGACGTA	-0.156	-0.553	-0.411	-0.765	-0.967	2.45	5.34	5.78	3.93	5.64	4.53	4.05		-0.402	0.327	-0.257	-0.272	-0.328	1.12	-0.405
CGCACTAGGTCAAAGGACAGTGAAAGGCGACGTA	4.07	2.88	0.082	1.83	-0.151	5.48	10.1	8.55	8.13	8.98	7.3	8.16		0.801	0.993	0.0363	2.25	0.165	3.84	1.27
CGAACCAGGTCAAAGGACAGTGAAAGGCGACGTA	5.18	3.73	0.284	2.63	-0.254	5.27	7.61	7.03	4.9	6.76	4.57	5.82		0.805	1.1	0.537	2.82	0.116	3.86	2.07
ATATGTAGGCTAGGGTCATTCAGAAAGTAGGGAA	3.72	3.09	0.43	3.94	0.611	5.08	5.38	4.76	3.09	4.24	4.03	4.85		0.962	1.74	1.05	4.04	1.2	3	3.55
